# Screens (PubChem BioAssay)
# This is one part of a sample in which hits are shown more often than they occur.
# Dicer processing – blocks human Dicer maturation of pre-miR-21; cat-ELCCA pre-miR-21 Dicer processing, chemiluminescence; hits give high values; z-score at 25 µM; hit rate 6% among 47,000; AID 1347074; Q9UPY3; in the data active = z-score above about 3, passing the limit was not always enough;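 also: plate controls were vehicle for no effect and no enzyme for full effect; higher signal means more uncleaved substrate so more Dicer inhibition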
# * marks the source's active call; other numbers are inactive results.
SMILES,Dicer processing
CCOC(=O)c1c(NC(=O)/C=C/C(=O)O)sc2c1CCCC2,-0.7
CCCN1C(=O)C2(/C(=C(/O)c3ccc(C)cc3)C(=O)C(=O)N2CCOC)c2ccccc21 (centres undefined),1.2
O=C(CCn1nnc(-c2cccc(Cl)c2Cl)n1)NNC(=S)Nc1ccc(Cl)c(Cl)c1,9.4*
O=C(CSCC(=O)c1ccc(Br)cc1)c1ccc(Br)cc1,-2.9
Cc1ccc(S(=O)(=O)Oc2c(-c3ccccc3)c(=O)n(C)c3ccccc23)cc1,-1.1
Cc1n(CC(=O)c2ccc(F)cc2)c2ccccc2[n+]1C,4.8*
CC(=O)N(c1ccccc1)C(C)C1CC1 (centres undefined),-0.67
CCOC(=O)[C@@H](N)Cc1ccccc1,-0.77
NC(=S)N=Nc1c(O)[nH]c2ccc(Br)cc12,1.4
O=S(=O)(NN1C2CSC1CS2)c1ccc(F)c(Cl)c1,-2.1
O=C(N/N=C/C=C/c1ccccc1)N/N=C/C=C/c1ccccc1,-0.35
CN(C)c1ccc(/C=N/Nc2ccc([N+](=O)[O-])cn2)cc1,1.7
Nc1nc(SCc2ccc(C(=O)NCCO)cc2)nc2sc3c(c12)CCCC3,1.3
COC(=O)C1=C(C)O/C(=C2/C=CC=CN2)C(C)=C1,3.1*
Cc1cc(C)nc(SCC(=O)c2ccc(F)cc2F)n1,3.7*
Cc1ccc(S(=O)(=O)Nc2ccc(C)cc2NS(=O)(=O)c2ccc(F)cc2)cc1,4.6*
Fc1ccc(C2=NN=C(c3ccc(F)cc3)CC(c3ccccc3)=C2)cc1,-1.9
Cc1cccc(NCN2C(=O)c3ccccc3C2=O)c1C,5.1
Cn1c(=O)n(C)c2cc(S(=O)(=O)NC3CCCCC3)ccc21,-0.28
CCC12CN3CC(CC)(CN(C1)C3c1ccccc1O)C2=O (centres undefined),-0.51
CN(C)C(=S)SCc1ccccc1C(=O)Oc1c(Cl)cccc1Cl,3.6*
CC(C)(C)NC(=S)N/N=C/c1c(Br)cnn1Cc1ccc(Cl)cc1,1.5
Cc1[nH]n(-c2ccccc2)c(=O)c1C(c1cccnc1)c1c(C)[nH]n(-c2ccccc2)c1=O,-1.9
O=c1[nH]nc(SCc2ccc(Cl)cc2Cl)n1-c1cccc(Cl)c1,1
O=S(=O)(Nc1ccccn1)c1ccc(C(F)(F)F)cc1Cl,-0.2
SMILES,Dicer processing
O=C(CC1(O)C(=O)N(CCc2ccccc2)c2ccc(Br)cc21)c1ccncc1 (centres undefined),3.6*
Cc1ccc(CNc2ncc(-c3ccc(F)cc3)n2C)cc1,2.2
CC(=O)/C(N=Nc1ccc(F)cc1)=C(\C)O,0.97
N=C(N)c1cc(Cl)cc(Cl)c1,-0.57
COc1cc2c(C(=O)O)c(C)n(-c3ccccc3)c2cc1Br,3.1*
COC(=O)c1cc(-c2ccc(OC)cc2OC)no1,0.62
CCC1(CC)Cc2ccccc2C2=C(C(=O)N3CCOCC3)C(=O)C(=O)N21,4*
N#Cc1c(NC(=O)c2ccccc2)sc2c1CCCCC2,3.2*
CC1=CCC2C(=O)N(c3ccccc3O)C(=O)C2C1 (centres undefined),-0.99
CCOC(=O)CCn1cnc2c1c(=O)n(C)c(=O)n2C,5.2
Nc1ccc(-c2nc3cc4sc(-c5ccc(N)cc5)nc4cc3s2)cc1,-2.1
CSc1ccccc1NC(=O)c1cc2n(n1)C(C(F)(F)F)CC(c1ccco1)N2 (centres undefined),-0.22
CCCC1C2C(=O)N(c3ccccc3)C(=O)C2ON1c1ccc(Cl)c(Cl)c1 (centres undefined),7.2*
O=c1oc2cc3occ(-c4ccc(Cl)cc4)c3cc2c2ccccc12,0.4
Cn1c(=O)c2c(ncn2CC(=O)N2CCCCC2)n(C)c1=O,0.77
CN(C)/C=N/S(=O)(=O)c1cc(C(F)(F)F)cc(C(F)(F)F)c1,1.1
COc1ccccc1OCc1nc2c3c4c(sc3ncn2n1)CCCCC4,-0.5
Cc1ccc(C)n1-c1sccc1C(=O)O,2.6
O=C(O)/C=C\C(=O)Nc1cccc2c1CCCC2,0.12
O=C(Nc1ccc(OC(=O)N(c2ccccc2)c2ccccc2)cc1)N1CCOCC1,3.9*
Cc1ccc(N2C(=O)/C(=C\c3coc4cc(C)cc(C)c4c3=O)SC2=S)c(C)c1,1.4
COc1cc(C(=O)NNS(C)(=O)=O)c(-n2c(C)ccc2C)cc1OC,-1.1
CCOc1cccc(=O)c2c(C)n(-c3ccc4c(c3)OCO4)c(C)c12,-1
COc1ccc(N=C(NO)c2ccccc2)cc1Cl,3.1*
Cc1ccc(/C=C2\CCCC(CN(C)C)C2=O)cc1 (centres undefined),-1.6
SMILES,Dicer processing
Cc1cc(C)c(S(=O)(=O)N2CCN(Cc3ccc4c(c3)OCO4)CC2)c(C)c1,-1.3
COc1ccc(NC(=O)/C=C/c2ccc(Cl)cc2)cc1,-0.89
O=C(Nc1ccc(F)cc1F)c1cccs1,6.4*
COc1cccc(-c2cnc(NCc3ccc(Br)cc3)n2C)c1,0.77
N#C/C(=C\c1ccc(C(F)(F)F)cc1Cl)S(=O)(=O)c1ccc(Cl)cc1,-0.1
COc1ccc(NS(=O)(=O)c2ccc3c4c(cccc24)C(=O)N3)cc1,0.18
Cn1ccc(NS(=O)(=O)c2ccc(NS(=O)(=O)c3ccc(Cl)cc3)cc2)n1,17
Cc1csc2c(N3CCSCC3)ncnc12,-1.2
O=C(Nc1ccc(-c2nc3cc(Cl)ccc3o2)cc1)c1ccc([N+](=O)[O-])o1,1.2
CC1(C)Cc2c(sc(NC(=O)C(c3ccccc3)c3ccccc3)c2C#N)CO1,4.5*
C=CCOc1ccc(C(=O)N(Cc2ccc(OC)c(OC)c2)C2CCS(=O)(=O)C2)cc1 (centres undefined),1.4
CSC1=NNC(c2ccccn2)S1 (centres undefined),-0.12
CCSc1nnc2c(n1)OC(c1ccc(N(C)C)cc1)Nc1ccccc1-2 (centres undefined),1.4
CCCOC(=O)c1c(NC(=O)Cn2nc([N+](=O)[O-])cc2C)sc2c1CCCC2,4.3*
Cc1nn2c(c1-c1ccccc1)N=C(c1ccco1)CC2c1ccco1 (centres undefined),3.3*
Fc1cccc(Cl)c1Cn1nnc(-c2c(Cl)cccc2Cl)n1,0.74
Cc1ccc(/C(O)=C2\C(=O)C(=O)N(Cc3cccnc3)C2c2cccc(Br)c2)cc1 (centres undefined),0.29
O=C(CSc1ncccc1C(F)(F)F)c1ccc(Cl)cc1,-0.94
CCOC(=O)c1c(C)n(-c2ccc(N(C)C)cc2)c2ccc(OC)cc12,-4.8
CS/C(=N\S(=O)(=O)c1ccccc1)N1CCCCC1,0.88
CCCC1=NN(c2ccccc2)C(=O)C1,-6.7
O=C(NCc1ccco1)c1cc2n(n1)C(C(F)(F)F)CC(c1ccc(Cl)cc1)N2 (centres undefined),2.9
